Laboratory results from PubChem BioAssay AID590 (National Center for Advancing Translational Sciences (NCATS), 2007).
The campaign covered roughly 59,000 compounds. About 6,500 (11%) were called active. Roughly 15% stayed inconclusive and do not appear here. Rule as the data show it: active = max dye-equivalent concentration above about 10 nM; inconclusive = mostly about 1.1 nM to 9.6 nM; inactive = weaker than that. What follows is part of a selection rich in actives, with near analogues and random picks from the rest.

test: qHTS Assay for Spectroscopic Profiling in A350 Spectral Region; conditions: Compound autofluorescence, 340/450 nm, Alexa 350 dye-equivalents; active compounds read high
From the text: NIH Molecular Libraries Screening Centers Network [MLSCN]
NIH Chemical Genomics Center [NCGC]
Occasionally, the artifactual effect may originate from the compounds own spectral or other biophysical properties which generally tend to track its assay concentration. Pre-screening/profiling the library with respect to the compounds spectral properties should help one exclude false positives early on. While the most informative fluorescent profiling data set is obtained by performing a full excitation and emission scan of each well by using a monochromator-based plate reader, such an approach is practical only on a very limited scale as scanning each well requires long time. An alternative approach, applied here, is to perform plate reader scans using selected excitation and emission wavelength pairs to generate a multidimensional relational database that correlates compound concentration and the respective relative fluorescence intensity at a given wavelength set. A standard curve of Alexa 350 (A 350) present on each plate as six-point concentration series, was used to compute a normalized fluorescence response, termed dye-equivalent concentration, for each compound at each concentration.
NCGC Assay Protocol Summary:
100 mM Tris buffer, pH 8.0
The wells in columns 1 through 4 of a Kalypsys polypropylene 1536-well compound plate were filled with standard solutions of fluorophore corresponding to the spectral region of interest. Solutions of A 350 were placed in the following wells: I1, J1: 3 mM, I2, J2: 300 uM, I3, J3: 30 uM, I4, J4: zero (DMSO), K1, L1: 3 uM, K2, L2: […], K3, L3: 300 nM, K4, L4: zero (DMSO).
Six uL of buffer were dispensed to 1536-well Greiner black plates. Compounds and dye standards (23 nL) were transferred via Kalypsys PinTool. The plates were incubated for 15 min at room temperature, and then read on ViewLux (Perkin-Elmer) High-throughput CCD imager using 340 nm and 450 nm excitation and emission filter set.
Keywords: NIH Roadmap, MLSCN, MLI, MLSMR, qHTS, NCGC, A350, A-350, Fluorescent Profiling.

| Structure (SMILES) | max dye-equivalent concentration |
| --- | --- |
| CCOc1cc(CO)ccc1OCC(=O)N1CCCCC1 | inactive |
| CCOc1ccc2[nH]c(=O)c(CN(Cc3nnnn3Cc3ccccc3)CC3CCCO3)cc2c1 (stereo unspecified) | 150 nM (active) |
| COc1cc(C2C(C#N)=C(N)Oc3n[nH]c(-c4ccccn4)c32)cc(OC)c1OC (stereo unspecified) | inactive |
| COc1ccc(-n2c(C)nc3c(cnn3-c3ccccc3)c2=O)cc1 | inactive |
| Cc1ccc2cc3cc(C(=O)N4CCCCCC4)oc3nc2c1 | 11 nM (active) |
| COc1ccc(Cn2cccc(NC(=O)Nc3ccc(C#N)cc3)c2=O)cc1 | inactive |
| O=C(CSc1nnc(-c2cccnc2)n1Cc1ccco1)c1ccc(Cl)cc1 | inactive |
| Cc1ccc2c(C(=O)CN3CCCC3)c(C)[nH]c2c1 | inactive |
| C=CCn1c(N)c(C(=O)OCC(C)C)c2nc3ccccc3nc21 | 4500 nM (active) |
| OCCCN1c2ccccc2Nc2nnc(-c3ccccc3)cc21 | 110 nM (active) |
| O=C(Nc1nc2ccc(S(=O)(=O)N3CCCC3)cc2s1)C1CCCO1 (stereo unspecified) | inactive |
| N=C(CC(=O)Nc1ccccn1)c1ccccc1 | inactive |
| CN(C)CCSS(=O)(=O)O | inactive |
| COc1ccc(CNc2ncncc2-c2ccccc2C)c(OC)c1 | inactive |
| CCCOc1ccc(NC(=O)C2CCCNC2=O)cc1 (stereo unspecified) | inactive |
| CCOC(=O)c1[nH]c2ccc(C)cc2c1N=C(C)N(C)C | 29 nM (active) |
| CCOC(=O)c1cnc(SCC(=O)NCc2ccco2)nc1N | inactive |
| CC(=O)N=c1ncn(CC(COC(C)=O)OC(C)=O)c2nc[nH]c12 (stereo unspecified) | inactive |
| O=S(=O)(Nc1ccccc1N1CCOCC1)c1ccc(Cl)s1 | inactive |

| Structure (SMILES) | max dye-equivalent concentration |
| --- | --- |
| CCOc1ccc(CCNC(=O)C2CCN(c3ccc(N4CCOCC4)nn3)CC2)cc1OCC | 560 nM (active) |
| Cn1cccc1C(=O)N1CCC2(CC1)CN(c1cccc(-c3ccccc3)c1)C2 | inactive |
| Cn1cc(-c2nc3cncnc3n(-c3ccccc3)c2=O)c2ccccc21 | inactive |
| COc1ccc(CCn2c(=N)c(C(=O)NCc3ccco3)cc3c(=O)n4cccc(C)c4nc32)cc1 | 15 nM (active) |
| CSCCC(Nc1nc2ccccc2s1)C(=O)O (stereo unspecified) | inactive |
| COCCn1c(CN2CCC(Cc3ccccc3)CC2)nc2c1c(=O)n(C)c(=O)n2C | inactive |
| Cc1ccc(-n2nc(-c3ccco3)cc2C(=O)NCc2cccnc2)cc1 | inactive |
| Cc1ccn2cc(C(=O)NC3CCN(Cc4ccccc4)CC3)nc2c1 | inactive |
| COc1cccc(Cn2c(=O)c(CCc3ccccc3)nc3cnc(N(C)C)nc32)c1 | 31 nM (active) |
| O=C(CN1CCOCC1)N1CCCc2c1c(=O)oc1ccc(OCc3ccccc3)cc21 | 41 nM (active) |
| Cc1ccc(S(=O)(=O)N2CCC(C(=O)N[C@@H](C)C(=O)NCc3ccccc3)CC2)cc1 | inactive |
| CC1=C(C(=O)Nc2ccc(Cl)cc2)C(c2ccco2)NC(=O)N1 (stereo unspecified) | inactive |
| COc1ccccc1CNc1ncncc1-c1cccc(NS(C)(=O)=O)c1 | inactive |
| C[C@@H](Nc1nc(-c2ccccc2)nc2c1oc1ccccc12)C(=O)O | inactive |
| ClC(Cl)(Cl)C(N1CCN(c2ccccc2)CC1)N1CCN(c2ccccc2)CC1 | inactive |
| COc1ccc(C[C@H](N)C(=O)N[C@@H]2[C@H](O)[C@H](n3cnc4c(N(C)C)ncnc43)O[C@@H]2CO)cc1 | inactive |
| O=C(COc1ccccc1F)NC1CC1 | inactive |
| O=C(O)C1CC=C(Cl)CC1C(=O)NCc1ccccc1 (stereo unspecified) | inactive |
| CN(C)c1nc2n(c(=O)n1)CCO2 | inactive |

| Structure (SMILES) | max dye-equivalent concentration |
| --- | --- |
| O=c1c(CCc2ccccc2)nc2cncnc2n1C1CC1 | inactive |
| CC(=O)/C(C)=N\O | inactive |
| CC(C)N(C(=O)COC(=O)c1ccccc1C(=O)N1CCN(c2ccc(F)cc2)CC1)C(C)C | inactive |
| Cn1c(=O)c2c(nc(NCCc3ccccc3)n2Cc2ccccc2)n(C)c1=O | inactive |
| COc1cc(C(=O)N(Cc2ccc(N(C)C)cc2)C2CCS(=O)(=O)C2)cc(OC)c1OC (stereo unspecified) | inactive |
| CCC(c1nnnn1Cc1ccccc1)N(Cc1cc2cc(OC)ccc2[nH]c1=O)CC1CCCO1 (stereo unspecified) | 32 nM (active) |
| COc1ccc(CC(=O)Nc2c3c(nn2-c2cccc(Cl)c2)CS(=O)C3)cc1 (stereo unspecified) | inactive |
| COc1cccc(Cn2c(=O)c(-c3ccccc3)nc3cnc(OC)nc32)c1 | inactive |
| N#Cc1ccc(CSc2nnc(-c3ccccn3)n2-c2ccc(Cl)cc2)cc1 | inactive |
| C=CCSC1=C(C#N)C(c2cc(Br)c(O)c(OC)c2)CC(=O)N1 (stereo unspecified) | inactive |
| O=C(CSc1nc2ncccc2[nH]1)Nc1ccc2c(c1)OCCO2 | inactive |
| CC(C)=C(NC(=O)c1ccco1)C(=O)NCCc1nc2ccccc2[nH]1 | inactive |
| C[C@H](NC(=O)NCCc1ccccc1)C(=O)O | inactive |
| Cn1c(CNc2nc(-c3ccccc3)cs2)nnc1SCC(=O)c1ccccc1 | inactive |
| CCNC(=O)CCc1nc(-c2ccc(C(C)(C)C)cc2)no1 | inactive |
| COc1cccc(-c2nc(Nc3ccncc3)c3ccccc3n2)c1 | inactive |
| COc1ccc(OCCCON2C(=O)c3ccccc3C2=O)cc1 | inactive |
| Cc1cccc2cc(C#N)c(N3CCCC3)nc12 | 37 nM (active) |
